The values below come from PubChem BioAssay (EPA / NIEHS).

Broadly, the AC50 is the concentration at which the activity in the assay is half-maximal.

A short description of assay [1]: ATG_XTT_Cytotoxicity: Cytotoxicity Assessment in the Attagene TRANS-FACTORIAL HepG2 Assay (AID 2283584).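 For AC50: XTT signal for cell number as viability in transfected HepG2 cells; cells exposed to compound for 24 h before reading; active means loss of viability signal versus DMSO baseline.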 The method in brief:
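Transfect HepG2 with GAL4-UAS reporter units, dose compound, incubate 24 h, then measure viable cell number by XTT. Fit concentration response against DMSO baseline.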

Assay [2] in a line: TOX21_p53_BLA_p2_viability: Viability Assessment in the Tox21 HCT-116 p53 Agonism Beta-lactamase Assay, Phase 2 (AID 2283591).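 Note: compound exposure lasted 16 h at 37 °C; actives lower the ATP signal meaning cytotoxicity.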 Summed up:
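Cytotoxicity readout: CellTiter-Glo ATP luminescence, 30 min at room temperature, after the beta-lactamase read. Cells were HCT116 exposed 16 h at 37C to compounds pin-transferred at 217-fold dilution from DMSO stocks.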

Values joined by “and” are separate entries in the source; they are usually repeats but may differ in a detail not shown here. Equal values may be shown once. Records with an inconclusive call do not appear. Active and inactive are the calls of the source. Rule for the calls: active = hit-call score of the fitted dose curve at least 0.9, where 1 is the maximum; inconclusive = response in the unintended direction; inactive = score below 0.9.

Consider `CCCCCCCCCC=O`, for which the result in assay [1] and in assay [2] was inactive.
Regarding `CCCCCCCCCCCCCCCC(=O)O`, the result in assay [1] and in assay [2] was inactive.
In the case of `O=c1[nH]c(=O)n([C@H]2CCCO2)cc1F`, the compound was called inactive in assay [1] and in assay [2].
For `O=C1CCCCCCCCCCCCCCO1`, the call in assay [1] and in assay [2] was inactive.
Turning to `CCCCC(CC)COC(=O)/C=C\C(=O)OCC(CC)CCCC` (centres undefined), the compound was called inactive in assay [1] and in assay [2].
`CCN(CC)CCOC(=O)c1ccc(N)cc1`: the result in assay [1] and in assay [2] was inactive.
Turning to `O=C(O)c1cccc(C(F)(F)F)c1`, the result in assay [1] and in assay [2] was inactive.
Consider `CCCC1CCC(=O)O1` (centres undefined), for which the result in assay [1] and in assay [2] was inactive.
Turning to `CCCCCNCCCCC`, the compound was called inactive in assay [1] and in assay [2].
Turning to `O=C1OC2(c3cc(Br)c(O)c(Br)c3Oc3c2cc(Br)c(O)c3Br)c2c(Cl)c(Cl)c(Cl)c(Cl)c21`, the compound was classed as inactive in assay [1]. The AC50 in assay [2] was 46.2 µM (active) and 19.8 µM (active).
In the case of `CC(C)(C)C(=O)c1ccccc1`, the result in assay [1] and in assay [2] was inactive.
For the compound `C[C@H]1C[C@H]2[C@@H]3CCC4=CC(=O)C=C[C@]4(C)[C@@]3(F)[C@@H](O)C[C@]2(C)[C@@]1(O)C(=O)COP(=O)(O)O`, the outcome in assay [1] and in assay [2] was inactive.
`CCC(C)CCCC(C)(C)O` (centres undefined): the call in assay [1] and in assay [2] was inactive.
In the case of `CC1CCC2CC1C2(C)C` (centres undefined), the compound was called inactive in assay [1] and in assay [2].
For `NCCCCCCN`, the outcome in assay [1] and in assay [2] was inactive.
Regarding `O=c1cc(-c2ccccc2)oc2cc(O)cc(O)c12`, the compound was called inactive in assay [1] and in assay [2].
Turning to `CCN(CC)c1ccc(C(=C2C=CC(=[N+](CC)CC)C=C2)c2ccc(S(=O)(=O)O)cc2S(=O)(=O)[O-])cc1`, the compound was classed as inactive in assay [1]. For the same compound, in assay [2], the AC50 was 26.5 µM (active).
As to `C[C@]12CC[C@H]3[C@@H](CCC4=CC(=O)CC[C@@]43C)[C@@H]1CC[C@@H]2C(=O)CO`, the outcome in assay [1] and in assay [2] was inactive.
As for `CC(=O)Nc1ccc(C)cc1C`, the compound was called inactive in assay [1] and in assay [2].
On to `CC1(C)CCC(C)(C)c2cc(C(=O)Nc3ccc(C(=O)O)cc3)ccc21`, for which the compound was classed as inactive in assay [1]. For the same compound, the AC50 in assay [2] is 28.1 µM (active).
On to `CC[Si](OC(C)=O)(OC(C)=O)OC(C)=O`, for which the outcome in assay [1] and in assay [2] was inactive.
As to `CCCCO`, the compound was called inactive in assay [1] and in assay [2].
On to `BrC1CCC(Br)C(Br)CCC(Br)C(Br)CCC1Br` (centres undefined), for which the compound was classed as inactive in assay [1]. Besides, the AC50 in assay [2] was 18.1 µM (active) and 18.2 µM (active).
Consider `C=CC(=O)OCCOCCOCC`, for which the compound was classed as inactive in assay [1] and in assay [2].
Take `CC(CN1c2ccccc2Sc2ccccc21)N(C)C` (centres undefined): the compound was called inactive in assay [1]. Moreover, the AC50 in assay [2] was 38.9 µM (active).
Regarding `CC(=O)C(C)=O`, the outcome in assay [1] and in assay [2] was inactive.
For `CC(C)C(C)(C)C(C)(C)C(C)(C)S`, the outcome in assay [1] and in assay [2] was inactive.
`Cc1cc(C2(c3cc(C)c(O)cc3C)OS(=O)(=O)c3ccccc32)c(C)cc1O`: the call in assay [1] and in assay [2] was inactive.
As for `CN(CCOc1ccc(CC2SC(=O)NC2=O)cc1)c1ccccn1` (centres undefined), the compound was called inactive in assay [1] and in assay [2].
Turning to `O=[N+]([O-])c1ccc(Nc2ccc(Nc3ccccc3)c(S(=O)(=O)O)c2)c([N+](=O)[O-])c1`, the call in assay [1] and in assay [2] was inactive.
Consider `O=C(Cl)c1cccc(C(=O)Cl)c1`, for which the call in assay [1] and in assay [2] was inactive.
Regarding `C=CC(=O)OCCn1c(=O)n(CCOC(=O)C=C)c(=O)n(CCOC(=O)C=C)c1=O`, the AC50 in assay [1] is 71 µM (active); in assay [2], 46.1 µM (active).
Consider `O=P(c1ccccc1)(c1ccccc1)c1ccccc1`, for which the result in assay [1] and in assay [2] was inactive.
As for `O=C(O)c1snc(Cl)c1Cl`, the result in assay [1] and in assay [2] was inactive.
`CC(=O)OCC=Cc1ccccc1`: the compound was called inactive in assay [1] and in assay [2].
As for `CC(C)=CCC/C(C)=C/COC=O`, the call in assay [1] and in assay [2] was inactive.
For the compound `CN(C)CCOCCN(C)C`, the compound was classed as inactive in assay [1] and in assay [2].
As to `CO[Si](C)(OC)c1ccccc1`, the outcome in assay [1] and in assay [2] was inactive.
Take `CCc1ccc(C=O)cc1`: the compound was classed as inactive in assay [1] and in assay [2].
`CC1(C)[C@@H]2CC[C@@]1(C)[C@H](O)C2`: the outcome in assay [1] and in assay [2] was inactive.
With `O=C[C@@H](O)[C@H](O)[C@H](O)CO`, the result in assay [1] and in assay [2] was inactive.
As to `CNC[C@H](O)c1cccc(O)c1`, the outcome in assay [1] and in assay [2] was inactive.
For `CC(C)C1CCC(O)CC1` (centres undefined), the call in assay [1] and in assay [2] was inactive.
In the case of `NCCNCCN`, the outcome in assay [1] and in assay [2] was inactive.
As to `Nc1cc([N+](=O)[O-])ccc1O`, the call in assay [1] and in assay [2] was inactive.
For `CC(=O)[O][Al][O]C(C)=O`, the compound was classed as inactive in assay [1] and in assay [2].
Turning to `CC(=O)C(=O)O`, the outcome in assay [1] and in assay [2] was inactive.
